Target: Large ribosomal subunit protein eL13A (UniProt Q12690)
Experiment: cross-link between two proteins; cross-linking mass spectrometry

Sequence of Large ribosomal subunit protein eL13A (Q12690 whole entry): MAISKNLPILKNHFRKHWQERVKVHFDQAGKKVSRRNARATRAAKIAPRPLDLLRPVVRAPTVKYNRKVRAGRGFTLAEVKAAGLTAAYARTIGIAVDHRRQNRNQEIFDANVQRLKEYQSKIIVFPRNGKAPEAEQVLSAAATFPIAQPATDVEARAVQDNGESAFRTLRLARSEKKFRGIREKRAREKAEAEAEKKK

Substance: Large ribosomal subunit protein eL36B, O14455
- listed as a hit: yes

Substance: Large ribosomal subunit protein uL29A, P0CX84
- listed as a hit: yes
